# Source: ChEMBL document CHEMBL3988442, “University of Dundee, Small-Polar-MMV Screening Library” (2021)
# The whole screen tested about 48,000 compounds, of which about 13,000 (27%) showed an effect of 50% or more. Some of the results follow.
# Test system: Wolbachia pipientis
# Assay: Anti-Wolbachia Cell-Based Screen
# Format: functional
# Parameters: scale not given: in the data most compounds retested in dose-response had high values
# Conditions: 5 µM
row,SMILES,Percent Effect [%]
1,Cn1c(C(=O)NC2CC2)nc2c1CCN(c1ncccn1)C2,-5.985
2,N#Cc1cccc(Cl)c1NCCCc1nc(=O)[nH][nH]1,-19.22
3,Cc1ccccc1N1CCN(C2CCCN(C(=O)CCC(C)C)C2)CC1 (stereo not drawn),-1.858
4,CC(=O)N(C)CC(=O)NCC1(c2cccc(C)c2)CCCC1,-4.333
5,COc1cc(Cl)c(C)cc1NC(=O)CCNc1ccc(C#N)cn1,-3.637
6,CN1CCN(C(=O)CCC(=O)c2cccs2)Cc2ccccc21,-12.13
7,O=C1Nc2ccccc2CN(CC2CCCC2)C12CCNC2 (stereo not drawn),101.1
8,Cc1ncncc1C(=O)N1C[C@H]2CC[C@@H]1CN(C(=O)c1ccncc1)C2,-6.558
9,Cc1cc(C(=O)N2C[C@@H]3CN(S(C)(=O)=O)CCO[C@@H]3C2)c(C)o1,-7.965
10,NC(=O)c1cccc(CNC(=O)NCCOc2ccc(F)c(F)c2)c1,0.2822
11,C[C@@H]1CN(CCC(=O)N(C)Cc2ccccc2)C[C@@]1(O)C1CCC1,-9.793
12,CCn1nc(C)c2ccn(CC(=O)NC3CCCC3)c(=O)c21,-1.508
13,CSCC(CCO)NC(=O)Nc1cc(Br)ccc1C (stereo not drawn),9.066
14,Cc1cccnc1CNCC1(O)CCCN(Cc2ccc(F)cc2)C1=O (stereo not drawn),9.379
15,O=C(C1CCCN(Cc2cccc(F)c2)C1)N1CCc2sccc2C1 (stereo not drawn),1.206
16,COc1nc2ccccc2cc1CN1CCC(CNS(C)(=O)=O)C1 (stereo not drawn),-1.226
17,Cc1cc(NCc2cc3n(n2)CCCN(C(=O)C2CCC2)C3)ncn1,87.84
18,COc1cccc(-c2n[nH]c3c2CN(C(=O)c2cc(C)n(C)n2)CC3)c1,-0.6407
19,CC(C)(Oc1ccc(C(N)=O)cc1)C(=O)N(CCC#N)C1CC1,118.6
20,Cc1ccc(CN2Cc3cnn(C)c3C(COCC3CC3)C2)o1 (stereo not drawn),20.07
21,FC(F)(F)c1ccnc(N2CCCN(Cc3ccccn3)CC2)n1,100.8
22,Cc1ccc(CS(=O)(=O)N2Cc3c(CN(C)C)nn(C)c3C2)cc1.O=C(O)C(F)(F)F,96.76
23,C[C@H]1CN(C(=O)c2ccoc2)C[C@@]12CCN(CCN(C)C)C2=O.O=C(O)C(F)(F)F,113.7
24,COc1ccc(OCc2sc(C3(O)CCCNCC3)nc2C)cc1.Cl (stereo not drawn),-5.149
25,Cc1ccc(Oc2nccnc2C2CCN(C(=O)C(C)(C)N)CC2)cc1,108.2

row,SMILES,Percent Effect [%]
1,COc1cccc(CNc2nc(O)cc(C3CC(=O)N(C)C3)n2)c1 (stereo not drawn),-3.669
2,CCc1nccn1CCCNc1nccc(-c2c(C)nn(C)c2C)n1,0.4363
3,COc1cc(C)ccc1S(=O)(=O)N1CC[C@](C)(O)[C@H](C)C1,-18.99
4,COC1CCN(C(=O)c2c(Cl)c3ccccc3n2C)CC1,-0.1607
5,CC(C)(C)C(O)CN1CCN(Cc2nccn2CC(F)(F)F)CC1 (stereo not drawn),-1.053
6,CC1(C)OCC2(CO1)CN(S(=O)(=O)c1ccc(Br)s1)C2,-6.121
7,Cc1nc(C)c(CN(C)C2CCN(C(=O)OC(C)(C)C)CC2)s1,-6.792
8,O=S(=O)(Nc1cn[nH]c1)c1ccc(F)c(Br)c1,-20.95
9,O=C(O)C(F)(F)F.O=C(O)C(F)(F)F.O=C(c1c[nH]cn1)N1CCC(F)(F)C2(CCN(c3ccccn3)C2)C1 (stereo not drawn),6.098
10,CN1C(=O)COc2ccc(C(=O)Cn3cnc4ccccc4c3=O)cc21,102.3
11,COc1cccc(Nc2nc(C3CCCNC3)c3ccccn23)c1.Cl (stereo not drawn),104.7
12,COc1ccccc1C1(CNc2snc(Cl)c2C#N)CCCC1,-12.01
13,Cc1ccccc1C(=O)N1CCC2(CCCN2CCN(C)C)CC1.O=C(O)C(F)(F)F.O=C(O)C(F)(F)F,100.3
14,CN(C)C(=O)[C@]12CCCN(CC3CC3)C[C@H]1CN(c1ccccn1)C2.O=C(O)C(F)(F)F.O=C(O)C(F)(F)F,89.5
15,Cl.O=C(Cn1c(-c2ccco2)cc2cccnc21)N1CCCC1,109.6
16,N#CCCCS(=O)(=O)NC(=O)c1ccccc1F,-12.54
17,Cn1c(C(F)(F)F)nn(CCNC(=O)Nc2ccccc2F)c1=O,4.89
18,NC(=O)C1CCCN1c1cc(N2CCc3ccccc3C2)ncn1 (stereo not drawn),-10.01
19,Cc1cnn(C2CCCN(C(=O)c3cc(-c4cccs4)n[nH]3)C2)c1 (stereo not drawn),-22.99
20,O=C(C1CCOCC1)N1C[C@@H]2C[C@@H](c3nc(C4CC4)cs3)O[C@@H]2C1.O=C(O)C(F)(F)F,2.3
21,Cc1noc(C(C)N2CCc3[nH]c4ccc(Cl)cc4c3C2)n1 (stereo not drawn),55.06
22,O=C(c1cccnc1)N1CCOC(CCCc2ccccc2)C1 (stereo not drawn),4.666
23,CCN(Cc1ccoc1)C(=O)c1cc(C)c(C)c(S(N)(=O)=O)c1,-19.87
24,CC(C)CCN1C(=O)CC(N(C)Cc2nc3ccccc3c(=O)[nH]2)C1=O (stereo not drawn),-3.315
25,Cc1cc(NC(C)C(=O)NCC(F)(F)F)nc(-c2ccncc2)n1 (stereo not drawn),14.05

row,SMILES,Percent Effect [%]
1,CN(C)C(=O)C1(C)CN(Cc2cn(C)c3ccccc23)CCO1 (stereo not drawn),120.9
2,c1nc(C2CCCCO2)ncc1CN1CCOCC1 (stereo not drawn),157.1
3,CN(C)CCN1CCO[C@H]2CCN(C(=O)c3cccs3)CC[C@@H]21.O=C(O)C(F)(F)F.O=C(O)C(F)(F)F,-1.673
4,Cc1noc(C2CCCN(C(=O)c3ccc(Br)o3)C2)n1 (stereo not drawn),-1.818
5,Cc1cc(C(=O)N2CCO[C@H]3[C@H](Oc4ccccn4)CC[C@@H]32)c(C)[nH]1.O=C(O)C(F)(F)F,-3.803
6,c1cc(-c2cnc(NC3CC3)nc2[C@H]2CCCO2)ccn1,171.5
7,CCC(NS(=O)(=O)c1ccc(C(=O)NC2CC2)cc1)c1ccnn1C (stereo not drawn),-9.031
8,CS(=O)(=O)Cc1nc(CN2CCOc3ccccc3C2)cs1,2.526
9,CSc1nc2ncc3c(=O)n(CCN4CCCCC4)ccc3n2n1,124.9
10,Cc1ccc(C(C)(O)CNC(=O)c2scnc2C)o1 (stereo not drawn),-6.969
11,Cn1c(N)nnc1SCc1ccc(Cl)cc1Br,-13.54
12,CCc1nc(CN2CCCN(C(=O)C(C)n3cncn3)CC2)cs1 (stereo not drawn),-3.687
13,COc1ccc(NC(=O)c2cccc(CN3CCCC3C)c2)cc1OC (stereo not drawn),8.38
14,CCN(CC)C(=O)c1ccc(Cl)c(NC(=O)c2cc(C(C)C)on2)c1,105.3
15,Cc1cc(C)c(CNC(=O)NCC2CCCO2)c(=O)[nH]1 (stereo not drawn),-10.27
16,CCS(=O)(=O)NCC(=O)N1CC2(CCCC2)c2c(F)cccc21,-9.992
17,CC(C)c1noc(C(C)N2CCN(CCO)CC2)n1 (stereo not drawn),-1.52
18,CC(O)c1cn(C2CCN(C(=O)C3(C)CCCCC3)CC2)nn1 (stereo not drawn),29.6
19,O=C1CCCN1Cc1ncn2c1CN(C(=O)Cc1cccs1)CCC2,106.6
20,Cl.Cl.OC(CN1CCN(Cc2cccc(F)c2)CC1)C1CC1 (stereo not drawn),-1.915
21,COCCc1noc(CNC2CCc3nc(C(C)C)nn3C2)n1 (stereo not drawn),-13.08
22,CN(C)C(=O)COCC1CN(Cc2ccoc2)Cc2ncn(C)c21.O=C(O)C(F)(F)F.O=C(O)C(F)(F)F (stereo not drawn),111.6
23,Nc1nccnc1CC1CCCN(Cc2ccnc3ccccc23)C1 (stereo not drawn),254.5
